Reference: PubChem BioAssay AID1962 (The Scripps Research Institute Molecular Screening Center, 2009)
Several values for one entry are separate records, joined by “and”; a condition that tells them apart may be missing. Equal values may be shown once. Among all 300,000 compounds or so, about 2,500 (0.83%) were called active. This is one part of a sample in which actives are shown more often than they occur. A number with no mark means an inactive call.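 The calls were made as follows: active = inhibition above the mean of all tested compounds plus 3 SD, set per screening campaign (cut at about 24% in these data); inactive = the rest.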

The compounds below were run on tRNA 2'-phosphotransferase TPT1 (Candida albicans SC5314) (assay: Candida albicans TPT1 enzyme inhibitors, primary screen, biochemical, fluorescence polarization (AID 1962;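 also: plate controls were DMSO alone for no effect and ferristatin control at 100 nM for full effect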)). Conditions: recombinant caTPT1, FP RNA substrate dephosphorylation; at 5 µM; hits give high values.

| Compound | inhibition |
| --- | --- |
| CCC1(C)CC(CCNCc2ccc(N(C)C)cc2)(c2ccc(F)cc2)CCO1 (stereo not given) | 1.22% |
| O=C(COc1ccc2ccccc2c1)N1CCN(Cc2ccncc2)CC1 | -1.1% |
| CCC(=NCc1ccco1)c1c(O)n(Cc2ccccc2)c(=O)[nH]c1=O | 3.72% |
| COc1cc2nc(N3CCN(C(=O)[C@@H]4CCCO4)CC3)nc(N)c2cc1OC | -1.38% |
| COc1cccc(C(=O)N2C[C@H]3C[C@@H](C2)c2cccc(=O)n2C3)c1 | -1.64% |
| O=C1N=c2ccccc2=C/C1=C\c1c(O)[nH]c(=S)[nH]c1=O | -1.76% |
| COc1ccc(N2C(=O)/C(=C/c3ccco3)C(=O)NC2=S)cc1 | 36.7% (active) |
| CC/C(=N\NC(=O)c1ccccc1O)c1c(O)n(Cc2ccccc2)c(=O)[nH]c1=O | 46.6% (active) |
| CC(C)(C)c1ccc(CN2C(=O)CN=C(c3ccccc3)c3ccccc32)cc1 | 2.92% |
| O=C1NC(=O)N(CCc2ccc(F)cc2)C(=O)/C1=C/C=C/c1ccccc1 | 13.3% |
| CCN1C(=O)C(=Cc2c(C)n(CC(=O)NCC3CCCO3)c3ccccc23)C(=O)N(CC)C1=S (stereo not given) | 24.2% (active) |
| O=c1[nH]c(=O)n(-c2ccccc2)c(O)c1C=NC12CN3CN(CN(C3)C1)C2 | -4.46% |
| COc1ccc2c(c1)[C@]13CCCCC1C(C2)N(C)CC3 (stereo not given in full) | -1.13% |
| O=C(CN1CCCC1=O)NCCc1ccccc1 | -1.43% |
| CCOCCc1c(O)[nH]c(=S)[nH]c1=O | -3.07% |
| Cn1c(O)c(C=Nc2ccc3c(c2)CCC3)c(=O)n(C)c1=O | -3.76% |
| CC(C)Nc1nc(Cl)nc(NC(C)C)n1 | -2.15% |
| COC(=O)COc1cc(C)cc2oc(=O)c3c(c12)CCCC3 | -2.95% |
| CCCCC(=O)N/N=C/c1c(O)n(CCC2=CCCCC2)c(=O)[nH]c1=O | 0.99% |
| COc1ccc(C2N3CC(C)(C)CN23)cc1 (stereo not given) | 0.1% |
| COc1ccc(CN2C(=O)NC(=O)/C(=C\c3ccc(OC)c(OC)c3OC)C2=O)cc1 | 10.5% |
| CN(c1ccccc1)c1ccc([N+](=O)[O-])c2nonc12 | 14.5% |
| Cc1cc(/C=C2/C(=O)NC(=O)N(Cc3ccco3)C2=O)c(C)n1-c1ccc(C(=O)O)cc1 | 22.2% |

| Compound | inhibition |
| --- | --- |
| O=C(N/N=C/c1c(O)n(Cc2ccccc2)c(=O)[nH]c1=O)c1ccccc1 | 2.3% |
| CNC(=O)Nc1ccc(C(O)(C(=O)OC)C(F)(F)F)cc1 (stereo not given) | 0.47% |
| COc1ccccc1N=Nc1c(O)[nH]c(=S)[nH]c1=O | 49.2% (active) |
| CN(C)C(=O)Oc1cc(OC(=O)N(C)C)cc(C(O)CNC(C)(C)C)c1 (stereo not given) | -1.53% and -2.15% |
| CCOC(=O)c1c(C)c(C(=O)N2CCC3(CC2)OCCO3)c(C)n1CC | 1.34% |
| CCCCC(=O)N/N=C/c1c(O)n(CC)c(=S)n(CC)c1=O | 156% (active) |
| COc1cccc(N2C(=O)NC(=O)/C(=C\c3cn(C)c4ccccc34)C2=O)c1 | -73.3% |
| CC(C)n1c(=O)c(C=Nc2ccc(Br)cc2)c(O)n(Cc2ccco2)c1=O | 27.9% (active) |
| CN(C)CCCN=Cc1c(O)n(Cc2ccco2)c(=O)[nH]c1=O | 1.6% |
| O=C(CCCn1c(=O)[nH]c2cc(Cl)ccc2c1=O)N1CCC2(CC1)OCCO2 | 5.94% |
| O=C(O)COc1ccccc1/C=C1\C(=O)NC(=O)N(CCC2=CCCCC2)C1=O | 7.72% |
| O=C(C1CC(=O)N(C2CCCC2)C1)N1CCC2(CC1)OCCO2 (stereo not given) | -0.68% |
| CCOc1ccc(-c2cc(C)[n+](CCN(CC)CC)c(-c3ccc(OCC)cc3)c2)cc1 | -0.45% |
| O=C1CC(=O)N(Cc2ccccc2)C(=O)N1CCCCCCN1C(=O)CC(=O)N(Cc2ccccc2)C1=O | 71.4% (active) |
| CCCCC(=O)N/N=C/c1c(O)n(-c2ccccc2)c(=O)[nH]c1=O | -0.86% |
| O=C1NC(=O)N(Cc2ccco2)C(=O)/C1=C\c1cccn1CCOc1ccccc1 | 37.9% (active) |
| Cc1ccc(N2C(=O)NC(=O)C(CCc3ccncc3)(Cc3cccc(Cl)c3Cl)C2=O)cc1 (stereo not given) | 3.87% |
| O=C1NC(=O)N(Cc2ccco2)C(=O)/C1=C\c1ccc(-c2ccc(F)cc2)o1 | 27.9% (active) |
| CCOC(=O)C(O)(c1ccc(N=Cc2ccccc2O)c(C)c1)C(F)(F)F (stereo not given) | 9.39% |
| Fc1ccc(C2N3CCCN23)cc1 (stereo not given) | -5.01% |
| Cc1ccc(-n2c(-c3ccc([N+](=O)[O-])cc3)nc3ccccc3c2=O)cc1 | -3% |
| CC1CCCCN1Cc1cccnc1 (stereo not given) | -4.61% |
